Test systems include SR leukemia; RPMI-8226 leukemia; OVCAR-8 ovarian; OVCAR-5 ovarian; OVCAR-4 ovarian; SK-OV-3 ovarian; OVCAR-3 ovarian; HS 578T breast; NCI/ADR-RES ovarian; IGROV1 ovarian.
Experiment in all cases: NCI-60 one-dose screen, 48 h (100 = growth as untreated, 0 = no growth, -100 = all killed)
Holding throughout (settings): 10 µM unless noted

Among the data in PubChem BioAssay (NCI) are growth values, retold here.

Structures are written as SMILES. About 83,000 compounds went through this panel and 20% of them were active in at least one assay; those are over-represented in the sample as a whole.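 Growth was measured after 48 h exposure to one concentration of compound in 96-well plates. Values under 10 count as active.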 A number with no mark means an inactive call. Activity calls are given as the source filed them.

Turning to `CC1(C)[C@H](O)CC[C@]2(C)[C@@H]1CC[C@@]13C[C@@H](CC[C@H]12)[C@@](O)(CO)C3`, the growth in the assay on SR leukemia is 103%; with RPMI-8226 leukemia it was 108%; in the assay with OVCAR-8 ovarian, 110%; in the assay on OVCAR-5 ovarian, 106%; with OVCAR-4 ovarian, 117%; with SK-OV-3 ovarian, 109%. Further, the results for the growth in the assay on OVCAR-3 ovarian, in the assay with HS 578T breast and with NCI/ADR-RES ovarian were 112%, 97.9% and 106%, respectively.

As for `CN1CCN(Cc2ccc(NC(=O)c3cncc(C#Cc4cnccc4C(F)(F)F)c3)cc2C(F)(F)F)CC1`, the growth was 37.3% in the assay with SR leukemia; 70.6% in the assay on RPMI-8226 leukemia; 92.2% with OVCAR-8 ovarian; 67.4% with OVCAR-5 ovarian; 59.2% in the assay with OVCAR-4 ovarian; 89% with SK-OV-3 ovarian. The growth is 58.3% in the assay on IGROV1 ovarian, 53% with HS 578T breast and 85.8% in the assay with NCI/ADR-RES ovarian.

On to `CCN(CC)CCCC(C)Nc1cc(-c2cccc(OC(F)(F)F)c2)nc2ccc(N3CCCC3)cc12` (stereo unspecified), for which the growth is -31.6% (active) in the assay with SR leukemia; -37% (active) with RPMI-8226 leukemia; -5.79% (active) with OVCAR-8 ovarian; 31.1% with OVCAR-5 ovarian; 34.8% in the assay with OVCAR-4 ovarian; 82% with SK-OV-3 ovarian. Besides, the growth with OVCAR-3 ovarian is 0.648% (active); in the assay with HS 578T breast, -22.3% (active); with NCI/ADR-RES ovarian, 13.4%.

Consider `CCn1ccnc1C(=O)/C=C/c1ccc(CC(=O)Nc2ccc(F)cc2)cc1`, for which the growth with SR leukemia was 14.8%; in the assay with RPMI-8226 leukemia, 2.37% (active); in the assay with OVCAR-8 ovarian it was -2.13% (active); in the assay on OVCAR-5 ovarian, 44.5%; in the assay on OVCAR-4 ovarian, 35.4%; in the assay on SK-OV-3 ovarian it was 86.6%. In addition, the values for the growth in the assay with OVCAR-3 ovarian, in the assay on HS 578T breast and in the assay with NCI/ADR-RES ovarian were -4.68% (active), 52.5% and 4.48% (active), respectively.

Regarding `O=C1c2cccnc2C(=O)c2nc3cc(N4CCN(C5CC5)CC4)ccc3nc21`, the growth in the assay on SR leukemia was -10% (active); in the assay on RPMI-8226 leukemia, 25.3%; in the assay on OVCAR-8 ovarian it was -15.2% (active); in the assay with OVCAR-5 ovarian, -82.3% (active); in the assay with OVCAR-4 ovarian it was -87.8% (active); in the assay on SK-OV-3 ovarian, -78.6% (active). The growth in the assay with IGROV1 ovarian was -13.8% (active); in the assay with HS 578T breast, -36.5% (active); with NCI/ADR-RES ovarian, 20.1%.

`Nc1ncc(C#Cc2cncc(NC(=O)c3cccc(C(F)(F)F)c3)c2)c2cccnc12`: the growth is 37.7% in the assay on SR leukemia; 60.7% in the assay on RPMI-8226 leukemia; 47.5% in the assay on OVCAR-8 ovarian; 52.9% in the assay on OVCAR-5 ovarian; 25.6% in the assay on OVCAR-4 ovarian; 67.3% with SK-OV-3 ovarian. The growth with IGROV1 ovarian is 40.4%; in the assay on HS 578T breast it was 27%; in the assay on NCI/ADR-RES ovarian, 66.1%.

For the compound `COc1cc(NCC(O)CN(CC(C)C)C2CCCC2)c2ncccc2c1` (stereo unspecified), the growth in the assay on SR leukemia was 80.1%; with RPMI-8226 leukemia it was 94.6%; with OVCAR-8 ovarian, 86.5%; with OVCAR-5 ovarian, 101%; in the assay with OVCAR-4 ovarian, 42.3%; with SK-OV-3 ovarian it was 93.3%. Moreover, the figures for the growth in the assay on OVCAR-3 ovarian, in the assay with HS 578T breast and with NCI/ADR-RES ovarian were 63.7%, 73.3% and 89.2%, respectively.

On to `CCc1c(Nc2ccc(C)cc2)[nH]c(N)nc1=S`, for which the growth in the assay with SR leukemia is 94.4%; in the assay on RPMI-8226 leukemia, 115%; in the assay with OVCAR-8 ovarian, 101%; in the assay on OVCAR-5 ovarian, 98.9%; in the assay on OVCAR-4 ovarian it was 107%; in the assay on SK-OV-3 ovarian, 111%. Also, the growth was 104% in the assay with IGROV1 ovarian, 94.8% in the assay with HS 578T breast and 105% in the assay with NCI/ADR-RES ovarian.

For `Clc1ccc(N2N=C(c3cccc(Nc4ccncc4)c3)CC2c2ccc3c(c2)OCO3)cc1` (stereo unspecified), the growth was 6.11% (active) in the assay on SR leukemia; 44.1% in the assay with RPMI-8226 leukemia; 26.7% in the assay with OVCAR-8 ovarian; 73.9% with OVCAR-5 ovarian; 44.7% in the assay with OVCAR-4 ovarian; 54.8% in the assay on SK-OV-3 ovarian. Besides, the growth in the assay with OVCAR-3 ovarian was 23.5%; with HS 578T breast, 68.9%; in the assay with NCI/ADR-RES ovarian, 31.2%.

For `CSc1nc(O)c(-c2ccccc2)c(=O)[nH]1`, the growth with SR leukemia is 96%; in the assay on RPMI-8226 leukemia, 102%; in the assay with OVCAR-8 ovarian, 101%; in the assay on OVCAR-5 ovarian it was 97.5%; with OVCAR-4 ovarian, 108%; with SK-OV-3 ovarian, 116%. Further, the growth in the assay on IGROV1 ovarian is 104%; in the assay on HS 578T breast, 110%; in the assay on NCI/ADR-RES ovarian, 106%.

On to `Cn1c(COC(=O)NCCN2CCOCC2)nc2c(N3CCOCC3)nc(-c3ccccc3)nc21`, for which the growth is -5.83% (active) in the assay on SR leukemia; -26.2% (active) in the assay on RPMI-8226 leukemia; 7.67% (active) in the assay with OVCAR-8 ovarian; -86.6% (active) in the assay with OVCAR-5 ovarian; -61.1% (active) with OVCAR-4 ovarian; 77.7% in the assay with SK-OV-3 ovarian. For the same compound, the growth was -93.3% (active) in the assay with IGROV1 ovarian, -35% (active) in the assay with HS 578T breast and -12.7% (active) in the assay with NCI/ADR-RES ovarian.

For the compound `CCOC(=O)C1CC(=O)c2cc(OC)c(OC)cc2C1` (stereo unspecified), the growth in the assay on SR leukemia is 89.6%; with RPMI-8226 leukemia, 82.3%; with OVCAR-8 ovarian, 103%; in the assay on OVCAR-5 ovarian, 101%; in the assay on OVCAR-4 ovarian, 96.8%; in the assay with SK-OV-3 ovarian it was 106%. The growth with OVCAR-3 ovarian is 110%; with HS 578T breast, 112%; in the assay on NCI/ADR-RES ovarian, 98.5%.

For `CCCCOc1ccc(/C=N/Nc2cc(C)nc3ccc(Cl)cc23)cc1`, the growth in the assay with SR leukemia is -20.8% (active); in the assay with RPMI-8226 leukemia it was -31.6% (active); with OVCAR-8 ovarian it was -58.5% (active); with OVCAR-5 ovarian, 88.9%; in the assay with OVCAR-4 ovarian, 5.29% (active); in the assay with SK-OV-3 ovarian, 79.5%. Further, the growth is -71.6% (active) in the assay with IGROV1 ovarian, 47.7% in the assay with HS 578T breast and 58.7% with NCI/ADR-RES ovarian.

`COc1ccc(-c2nc(N/N=C/c3cccc(Br)c3)nc(N3CCOCC3)c2C#N)cc1`: the growth with SR leukemia was -21.3% (active); in the assay on RPMI-8226 leukemia, 35.8%; with OVCAR-8 ovarian, 69.9%; with OVCAR-5 ovarian it was 111%; in the assay on OVCAR-4 ovarian it was 81.2%; in the assay with SK-OV-3 ovarian it was 97.1%. In addition, the growth with IGROV1 ovarian is 89.1%; with HS 578T breast, 68%; in the assay with NCI/ADR-RES ovarian, 83.3%.
